# In ChEMBL document CHEMBL1961873, “Compounds: GSK PKIS; Assays: Nanosyn kinase panel” (2012):
# Assays:
# [1] = target: Dual specificity protein kinase CLK3 (Homo sapiens) (UniProt P49761); settings: at 1 µM;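 note: each value is the mean inhibition of CLK3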
# [2] = target: Dual specificity tyrosine-phosphorylation-regulated kinase 1A (Homo sapiens) (UniProt Q13627); settings: at 0.1 µM
# [3] = target: Dual specificity tyrosine-phosphorylation-regulated kinase 1A (Homo sapiens) (UniProt Q13627); settings: at 1 µM
# [4] = target: Dual specificity tyrosine-phosphorylation-regulated kinase 1B (Homo sapiens) (UniProt Q9Y463); settings: at 0.1 µM
# [5] = target: Dual specificity tyrosine-phosphorylation-regulated kinase 1B (Homo sapiens) (UniProt Q9Y463); settings: at 1 µM
# [6] = target: T1, Dual specificity tyrosine-phosphorylation-regulated kinase 2 (Homo sapiens) (UniProt Q92630); settings: at 0.1 µM
# T1 sequence (whole entry): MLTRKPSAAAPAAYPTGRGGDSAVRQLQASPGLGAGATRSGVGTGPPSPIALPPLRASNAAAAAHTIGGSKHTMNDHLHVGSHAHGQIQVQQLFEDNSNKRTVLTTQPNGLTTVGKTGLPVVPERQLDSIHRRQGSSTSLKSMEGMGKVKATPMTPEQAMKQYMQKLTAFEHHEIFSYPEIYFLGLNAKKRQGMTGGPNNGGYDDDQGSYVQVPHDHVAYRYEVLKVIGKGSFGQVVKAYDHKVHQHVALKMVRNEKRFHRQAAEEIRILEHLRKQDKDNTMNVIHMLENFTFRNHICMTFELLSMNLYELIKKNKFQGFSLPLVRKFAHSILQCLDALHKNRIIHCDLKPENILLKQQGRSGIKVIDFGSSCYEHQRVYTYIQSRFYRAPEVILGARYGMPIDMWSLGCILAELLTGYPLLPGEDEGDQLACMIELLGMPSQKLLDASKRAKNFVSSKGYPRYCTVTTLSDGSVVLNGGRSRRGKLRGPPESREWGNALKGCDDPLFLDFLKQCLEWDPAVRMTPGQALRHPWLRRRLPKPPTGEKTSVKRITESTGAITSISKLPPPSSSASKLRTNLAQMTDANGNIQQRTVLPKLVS
# [7] = target: T1, Dual specificity tyrosine-phosphorylation-regulated kinase 2 (Homo sapiens); settings: at 1 µM
# [8] = target: Glycogen synthase kinase-3 alpha (Homo sapiens) (UniProt P49840); settings: at 0.1 µM
# [9] = target: Glycogen synthase kinase-3 alpha (Homo sapiens) (UniProt P49840); settings: at 1 µM
# [10] = target: Glycogen synthase kinase-3 beta (Homo sapiens) (UniProt P49841); settings: at 0.1 µM
# [11] = target: Glycogen synthase kinase-3 beta (Homo sapiens) (UniProt P49841); settings: at 1 µM
# [12] = target: Homeodomain-interacting protein kinase 1 (Homo sapiens) (UniProt Q86Z02); settings: at 0.1 µM
# [13] = target: Homeodomain-interacting protein kinase 1 (Homo sapiens) (UniProt Q86Z02); settings: at 1 µM
# [14] = target: T2, Homeodomain-interacting protein kinase 4 (Homo sapiens) (UniProt Q8NE63); settings: at 0.1 µM
# T2 sequence (whole entry): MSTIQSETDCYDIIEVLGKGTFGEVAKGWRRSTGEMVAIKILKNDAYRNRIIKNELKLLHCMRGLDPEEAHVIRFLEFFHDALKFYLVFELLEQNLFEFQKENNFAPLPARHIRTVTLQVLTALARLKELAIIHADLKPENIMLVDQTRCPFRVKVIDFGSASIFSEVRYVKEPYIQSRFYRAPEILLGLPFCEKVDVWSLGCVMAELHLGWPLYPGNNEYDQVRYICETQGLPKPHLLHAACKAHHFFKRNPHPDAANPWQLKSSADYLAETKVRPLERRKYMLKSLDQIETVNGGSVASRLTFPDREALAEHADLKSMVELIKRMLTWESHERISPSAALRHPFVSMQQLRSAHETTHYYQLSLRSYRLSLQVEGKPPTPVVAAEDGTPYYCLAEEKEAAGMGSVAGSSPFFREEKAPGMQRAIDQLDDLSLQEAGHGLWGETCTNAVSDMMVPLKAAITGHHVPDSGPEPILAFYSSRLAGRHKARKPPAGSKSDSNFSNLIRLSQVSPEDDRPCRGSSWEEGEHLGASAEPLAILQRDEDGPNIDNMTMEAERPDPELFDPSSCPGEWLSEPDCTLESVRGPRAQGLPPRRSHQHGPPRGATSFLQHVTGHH
# [15] = target: T2, Homeodomain-interacting protein kinase 4 (Homo sapiens); settings: at 1 µM
# [16] = target: Mitogen-activated protein kinase 9 (Homo sapiens) (UniProt P45984); settings: at 0.1 µM
# [17] = target: Mitogen-activated protein kinase 9 (Homo sapiens) (UniProt P45984); settings: at 1 µM
# [18] = target: Mitogen-activated protein kinase 1 (Homo sapiens) (UniProt P28482); settings: at 0.1 µM
# [19] = target: Mitogen-activated protein kinase 1 (Homo sapiens) (UniProt P28482); settings: at 1 µM
# [20] = target: Mitogen-activated protein kinase 3 (Homo sapiens) (UniProt P27361); settings: at 0.1 µM;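 note: each value is a mean inhibition figure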
# Sequence of Mitogen-activated protein kinase 3 (Homo sapiens) (P27361 whole entry): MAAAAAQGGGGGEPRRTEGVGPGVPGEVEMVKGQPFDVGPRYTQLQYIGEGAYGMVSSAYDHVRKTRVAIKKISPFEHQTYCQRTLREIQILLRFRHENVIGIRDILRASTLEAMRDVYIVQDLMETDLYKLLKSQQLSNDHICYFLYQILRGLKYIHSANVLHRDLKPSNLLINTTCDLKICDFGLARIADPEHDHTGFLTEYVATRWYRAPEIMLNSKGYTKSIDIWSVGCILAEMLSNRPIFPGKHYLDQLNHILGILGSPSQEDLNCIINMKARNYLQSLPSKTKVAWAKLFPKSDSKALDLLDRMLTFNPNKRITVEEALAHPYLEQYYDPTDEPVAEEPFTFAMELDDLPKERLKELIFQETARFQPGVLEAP
# Sequence of Dual specificity tyrosine-phosphorylation-regulated kinase 1B (Homo sapiens) (Q9Y463 whole entry, looked up): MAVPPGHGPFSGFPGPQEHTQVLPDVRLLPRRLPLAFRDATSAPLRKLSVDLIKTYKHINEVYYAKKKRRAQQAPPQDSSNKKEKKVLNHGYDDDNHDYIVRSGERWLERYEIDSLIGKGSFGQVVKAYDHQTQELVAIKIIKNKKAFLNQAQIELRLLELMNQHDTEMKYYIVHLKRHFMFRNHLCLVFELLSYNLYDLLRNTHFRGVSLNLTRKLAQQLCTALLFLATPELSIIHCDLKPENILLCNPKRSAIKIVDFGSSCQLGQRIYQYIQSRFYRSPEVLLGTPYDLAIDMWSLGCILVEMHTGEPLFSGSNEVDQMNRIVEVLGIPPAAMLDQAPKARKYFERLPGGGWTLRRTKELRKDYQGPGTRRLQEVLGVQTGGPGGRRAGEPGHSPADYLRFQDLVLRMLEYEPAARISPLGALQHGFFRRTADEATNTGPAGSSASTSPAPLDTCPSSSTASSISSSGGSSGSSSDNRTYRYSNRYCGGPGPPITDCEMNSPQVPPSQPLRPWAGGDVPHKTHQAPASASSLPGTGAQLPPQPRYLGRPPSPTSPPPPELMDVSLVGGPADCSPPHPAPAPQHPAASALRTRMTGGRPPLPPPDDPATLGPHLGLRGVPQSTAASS
# Sequence of Homeodomain-interacting protein kinase 1 (Homo sapiens) (Q86Z02 whole entry, looked up): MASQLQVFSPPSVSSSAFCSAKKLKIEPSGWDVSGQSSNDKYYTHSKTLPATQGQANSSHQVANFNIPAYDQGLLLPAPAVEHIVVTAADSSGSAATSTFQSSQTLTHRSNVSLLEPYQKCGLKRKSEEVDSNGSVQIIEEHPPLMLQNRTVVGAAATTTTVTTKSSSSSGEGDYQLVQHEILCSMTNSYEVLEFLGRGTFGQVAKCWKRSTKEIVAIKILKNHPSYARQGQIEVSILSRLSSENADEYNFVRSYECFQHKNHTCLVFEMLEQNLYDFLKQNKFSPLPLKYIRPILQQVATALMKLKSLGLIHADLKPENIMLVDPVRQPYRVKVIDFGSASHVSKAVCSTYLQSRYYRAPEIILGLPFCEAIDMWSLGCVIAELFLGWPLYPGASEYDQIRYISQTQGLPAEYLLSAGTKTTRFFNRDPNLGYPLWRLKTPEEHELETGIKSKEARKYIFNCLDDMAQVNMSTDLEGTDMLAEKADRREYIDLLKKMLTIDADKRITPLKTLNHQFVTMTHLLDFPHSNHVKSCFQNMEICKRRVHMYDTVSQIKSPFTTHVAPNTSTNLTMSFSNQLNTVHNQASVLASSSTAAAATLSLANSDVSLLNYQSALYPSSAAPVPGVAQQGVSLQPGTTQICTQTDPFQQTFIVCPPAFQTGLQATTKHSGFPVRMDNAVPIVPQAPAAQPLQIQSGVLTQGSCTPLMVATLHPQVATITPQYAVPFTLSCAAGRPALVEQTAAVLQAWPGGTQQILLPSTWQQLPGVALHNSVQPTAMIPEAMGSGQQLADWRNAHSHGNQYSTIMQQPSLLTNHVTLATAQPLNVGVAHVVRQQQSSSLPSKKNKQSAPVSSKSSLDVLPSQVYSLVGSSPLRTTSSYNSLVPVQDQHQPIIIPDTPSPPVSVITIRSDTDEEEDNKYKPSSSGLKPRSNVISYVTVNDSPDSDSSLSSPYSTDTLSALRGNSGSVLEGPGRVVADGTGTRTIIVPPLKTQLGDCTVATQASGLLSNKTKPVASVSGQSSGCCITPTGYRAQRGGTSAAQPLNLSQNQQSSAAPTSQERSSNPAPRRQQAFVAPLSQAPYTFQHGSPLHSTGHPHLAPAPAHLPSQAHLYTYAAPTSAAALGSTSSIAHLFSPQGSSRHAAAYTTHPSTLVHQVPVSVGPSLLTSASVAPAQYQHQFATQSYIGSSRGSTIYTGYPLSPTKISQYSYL
# Sequence of Glycogen synthase kinase-3 beta (Homo sapiens) (P49841 whole entry, looked up): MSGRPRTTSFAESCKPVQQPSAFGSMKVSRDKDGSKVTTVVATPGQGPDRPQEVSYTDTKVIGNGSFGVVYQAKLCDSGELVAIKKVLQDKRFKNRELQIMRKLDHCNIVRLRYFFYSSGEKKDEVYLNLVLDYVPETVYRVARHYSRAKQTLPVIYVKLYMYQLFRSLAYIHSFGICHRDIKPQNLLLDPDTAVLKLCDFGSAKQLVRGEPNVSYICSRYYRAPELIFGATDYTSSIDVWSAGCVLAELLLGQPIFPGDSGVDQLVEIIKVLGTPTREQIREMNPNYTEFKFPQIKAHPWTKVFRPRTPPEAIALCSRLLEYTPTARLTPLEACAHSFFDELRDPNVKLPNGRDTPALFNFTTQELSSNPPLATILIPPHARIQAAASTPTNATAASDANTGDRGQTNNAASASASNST
# Sequence of Glycogen synthase kinase-3 alpha (Homo sapiens) (P49840 2-483 limits assumed): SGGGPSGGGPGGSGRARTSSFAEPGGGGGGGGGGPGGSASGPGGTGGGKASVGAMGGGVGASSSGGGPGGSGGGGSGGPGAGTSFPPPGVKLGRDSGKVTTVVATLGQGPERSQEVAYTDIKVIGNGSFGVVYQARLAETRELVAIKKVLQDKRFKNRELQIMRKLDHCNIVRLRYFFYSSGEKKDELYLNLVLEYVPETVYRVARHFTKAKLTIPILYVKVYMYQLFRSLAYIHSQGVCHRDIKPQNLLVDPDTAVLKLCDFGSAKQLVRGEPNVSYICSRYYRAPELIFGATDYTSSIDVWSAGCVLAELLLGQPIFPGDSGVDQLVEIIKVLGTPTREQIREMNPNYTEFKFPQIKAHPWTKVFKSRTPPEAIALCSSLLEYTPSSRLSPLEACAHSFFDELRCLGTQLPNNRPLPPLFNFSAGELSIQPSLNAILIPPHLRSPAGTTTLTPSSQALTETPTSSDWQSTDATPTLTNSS
# Sequence of Dual specificity protein kinase CLK3 (Homo sapiens) (P49761 whole entry, looked up): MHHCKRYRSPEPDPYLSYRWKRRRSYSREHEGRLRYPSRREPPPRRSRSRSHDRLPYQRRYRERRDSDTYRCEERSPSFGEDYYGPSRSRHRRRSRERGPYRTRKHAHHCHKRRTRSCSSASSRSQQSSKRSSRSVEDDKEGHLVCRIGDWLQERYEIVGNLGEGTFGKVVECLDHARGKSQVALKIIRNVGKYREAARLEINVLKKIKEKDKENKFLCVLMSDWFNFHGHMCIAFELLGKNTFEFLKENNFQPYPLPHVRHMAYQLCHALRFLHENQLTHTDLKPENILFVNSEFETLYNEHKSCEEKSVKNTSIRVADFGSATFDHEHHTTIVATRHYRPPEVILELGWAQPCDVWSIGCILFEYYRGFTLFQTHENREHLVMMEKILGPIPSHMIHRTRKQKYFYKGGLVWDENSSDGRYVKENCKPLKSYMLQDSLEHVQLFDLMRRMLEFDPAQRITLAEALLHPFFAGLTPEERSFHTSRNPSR
# Sequence of Mitogen-activated protein kinase 9 (Homo sapiens) (P45984 whole entry, looked up): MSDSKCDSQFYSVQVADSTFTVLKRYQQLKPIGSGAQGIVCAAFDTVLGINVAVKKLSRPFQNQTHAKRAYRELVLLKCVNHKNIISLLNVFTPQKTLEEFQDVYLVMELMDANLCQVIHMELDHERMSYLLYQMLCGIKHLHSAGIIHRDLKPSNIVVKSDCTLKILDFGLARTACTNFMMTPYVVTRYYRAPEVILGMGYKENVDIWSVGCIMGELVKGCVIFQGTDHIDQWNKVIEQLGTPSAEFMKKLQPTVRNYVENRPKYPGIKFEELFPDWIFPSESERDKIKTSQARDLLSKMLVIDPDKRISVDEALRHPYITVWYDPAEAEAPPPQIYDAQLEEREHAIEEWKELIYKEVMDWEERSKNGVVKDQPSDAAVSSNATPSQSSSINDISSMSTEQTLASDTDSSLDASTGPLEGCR
# Sequence of Mitogen-activated protein kinase 1 (Homo sapiens) (P28482 whole entry): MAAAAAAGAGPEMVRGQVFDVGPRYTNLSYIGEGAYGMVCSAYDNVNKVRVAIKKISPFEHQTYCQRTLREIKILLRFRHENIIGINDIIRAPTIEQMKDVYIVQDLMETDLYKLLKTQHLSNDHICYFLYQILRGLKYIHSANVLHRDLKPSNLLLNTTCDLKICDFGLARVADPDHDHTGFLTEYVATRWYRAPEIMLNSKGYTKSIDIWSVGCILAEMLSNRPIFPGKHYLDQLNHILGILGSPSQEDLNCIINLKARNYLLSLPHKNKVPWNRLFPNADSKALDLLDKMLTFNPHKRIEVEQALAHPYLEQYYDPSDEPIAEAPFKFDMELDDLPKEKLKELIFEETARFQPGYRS
smiles,measurement,setting,value
CN(C)CCCNc1nccc(-c2c(-c3ccc(F)cc3)nn3cc(C(F)(F)F)ccc23)n1,inhibition,[1],-2.17%
same,inhibition,[2],-2.63%
same,inhibition,[3],1.55%
same,inhibition,[4],-2.7%
same,inhibition,[5],-0.43%
same,inhibition,[6],1.01%
same,inhibition,[7],2.09%
same,inhibition,[8],2.87%
same,inhibition,[9],7.76%
same,inhibition,[10],3.14%
same,inhibition,[11],7.7%
same,inhibition,[12],-4.22%
same,inhibition,[13],1.54%
same,inhibition,[14],4.04%
same,inhibition,[15],8.4%
same,inhibition,[16],2.73%
same,inhibition,[17],11%
same,inhibition,[18],1.62%
same,inhibition,[19],2.71%
same,inhibition,[20],2.96%
Fc1ccc(-c2ncn(CCCN3CCOCC3)c2-c2ccncc2)cc1,inhibition,[1],0.51%
same,inhibition,[2],-0.26%
same,inhibition,[3],0.01%
same,inhibition,[4],-0.42%
same,inhibition,[5],-0.19%
same,inhibition,[6],-0.03%
same,inhibition,[7],0.55%
same,inhibition,[8],-0.11%
same,inhibition,[9],4.21%
same,inhibition,[10],-0.54%
same,inhibition,[11],1.01%
same,inhibition,[12],-3.44%
same,inhibition,[13],-1.47%
same,inhibition,[14],-2.02%
same,inhibition,[15],-2.54%
same,inhibition,[16],2.43%
same,inhibition,[17],6.68%
same,inhibition,[18],0.12%
same,inhibition,[19],1.09%
same,inhibition,[20],4.06%
COc1cc(C)c(N(C)C(=O)CN(C)C)cc1Nc1nc(Nc2cccc(F)c2C(N)=O)c2cc[nH]c2n1,inhibition,[1],-1.03%
same,inhibition,[2],2.09%
same,inhibition,[3],15.2%
same,inhibition,[4],-1.79%
same,inhibition,[5],13.1%
same,inhibition,[6],2.31%
same,inhibition,[7],1.64%
same,inhibition,[8],-2.99%
same,inhibition,[9],-1.13%
same,inhibition,[10],-3.79%
same,inhibition,[11],-3.33%
same,inhibition,[12],-4.07%
same,inhibition,[13],2.02%
same,inhibition,[14],0.06%
same,inhibition,[15],4.88%
same,inhibition,[16],1.42%
same,inhibition,[17],2.97%
same,inhibition,[18],0.6%
same,inhibition,[19],3.4%
same,inhibition,[20],2.26%
Cc1ccc(C(=O)NC2CCC2)cc1-c1ccc(C(=O)NCC2CC2)cc1,inhibition,[1],1.28%
same,inhibition,[2],2.74%
same,inhibition,[3],5.39%
same,inhibition,[4],1.78%
same,inhibition,[5],2.49%
same,inhibition,[6],2.22%
same,inhibition,[7],3.3%
same,inhibition,[8],1.01%
same,inhibition,[9],4.22%
same,inhibition,[10],0.28%
same,inhibition,[11],3.43%
same,inhibition,[12],-0.93%
same,inhibition,[13],2.06%
same,inhibition,[14],-0.06%
same,inhibition,[15],1.07%
same,inhibition,[16],2.74%
same,inhibition,[17],3.35%
same,inhibition,[18],0.32%
same,inhibition,[19],3.11%
same,inhibition,[20],2.05%
C[C@@H](Oc1cc(-n2cnc3ccc(OC4CCN(C)CC4)cc32)sc1C(N)=O)c1ccccc1Cl,inhibition,[1],-2.38%
same,inhibition,[2],-0.72%
same,inhibition,[3],0.72%
same,inhibition,[4],-4.55%
same,inhibition,[5],-3.42%
same,inhibition,[6],2.47%
same,inhibition,[7],7.45%
same,inhibition,[8],-1.18%
same,inhibition,[9],-0.34%
same,inhibition,[10],-1.76%
same,inhibition,[11],-0.12%
same,inhibition,[12],-4.32%
same,inhibition,[13],2.08%
same,inhibition,[14],3.54%
same,inhibition,[15],28.7%
same,inhibition,[16],1.24%
same,inhibition,[17],5.06%
same,inhibition,[18],5.74%
same,inhibition,[19],6.64%
same,inhibition,[20],3.11%
CN(c1ccc(NC(=O)Nc2c(Cl)cccc2Cl)cc1)c1ccnc(Nc2cccc(CS(C)(=O)=O)c2)n1,inhibition,[1],1.23%
same,inhibition,[2],-0.53%
same,inhibition,[3],0.63%
same,inhibition,[4],-0.2%
same,inhibition,[5],1.52%
same,inhibition,[6],2.28%
same,inhibition,[7],1.29%
same,inhibition,[8],4.09%
same,inhibition,[9],10%
same,inhibition,[10],4.11%
same,inhibition,[11],9.63%
same,inhibition,[12],2.01%
same,inhibition,[13],5.39%
same,inhibition,[14],7.1%
same,inhibition,[15],18.4%
same,inhibition,[16],5.56%
same,inhibition,[17],8.85%
same,inhibition,[18],3.03%
same,inhibition,[19],2.83%
same,inhibition,[20],2.56%
COc1cc(Nc2ncc3c(C)nc(-c4cccc(C(F)(F)F)c4)n3n2)cc(OC)c1OC,inhibition,[1],2.91%
same,inhibition,[2],4.11%
same,inhibition,[3],29.8%
same,inhibition,[4],0.38%
same,inhibition,[5],11.2%
same,inhibition,[6],2.73%
same,inhibition,[7],3.63%
same,inhibition,[8],2.88%
same,inhibition,[9],13.8%
same,inhibition,[10],4.09%
same,inhibition,[11],28.1%
same,inhibition,[12],4.84%
same,inhibition,[13],26.8%
same,inhibition,[14],1.83%
same,inhibition,[15],9.08%
same,inhibition,[16],0.45%
same,inhibition,[17],4.58%
same,inhibition,[18],5.55%
same,inhibition,[19],13%
same,inhibition,[20],4.86%
O=C(Nc1ccc(Oc2ccc3[nH]c(NC(=O)c4ccccc4)nc3c2)cc1)Nc1cc(C(F)(F)F)ccc1F,inhibition,[1],3.71%
same,inhibition,[2],1.94%
same,inhibition,[3],4.75%
same,inhibition,[4],0.86%
same,inhibition,[5],3.47%
same,inhibition,[6],2.36%
same,inhibition,[7],3.65%
same,inhibition,[8],3.49%
same,inhibition,[9],8.16%
same,inhibition,[10],3.19%
same,inhibition,[11],7.73%
same,inhibition,[12],-0.21%
same,inhibition,[13],0.17%
same,inhibition,[14],9.12%
same,inhibition,[15],47.7%
same,inhibition,[16],3.43%
same,inhibition,[17],6.62%
same,inhibition,[18],2.12%
same,inhibition,[19],2.7%
same,inhibition,[20],4.31%
O=C(Nc1n[nH]c2nc(-c3ccco3)ccc12)C1CC1,inhibition,[1],0.48%
same,inhibition,[2],-0.57%
same,inhibition,[3],1.05%
same,inhibition,[4],-0.1%
same,inhibition,[5],1.34%
same,inhibition,[6],1.49%
same,inhibition,[7],1.64%
same,inhibition,[8],11.5%
same,inhibition,[9],48.9%
same,inhibition,[12],0.14%
same,inhibition,[13],1.4%
same,inhibition,[14],2.3%
same,inhibition,[15],6.99%
same,inhibition,[16],0.84%
same,inhibition,[17],2.1%
same,inhibition,[18],0.04%
same,inhibition,[19],0.76%
same,inhibition,[20],0.6%
CNC(=O)c1cncc(/C=C/c2c(C)cccc2C)c1,inhibition,[1],-2.04%
same,inhibition,[2],-1.29%
same,inhibition,[3],2.27%
same,inhibition,[4],0.49%
same,inhibition,[5],1.89%
same,inhibition,[6],-0.14%
same,inhibition,[7],-0.61%
same,inhibition,[8],-2.93%
same,inhibition,[9],-0.82%
same,inhibition,[10],-1.93%
same,inhibition,[11],-0.33%
same,inhibition,[12],-0.47%
same,inhibition,[13],2.67%
same,inhibition,[14],1.19%
same,inhibition,[15],6.66%
same,inhibition,[16],2.54%
same,inhibition,[17],1.94%
same,inhibition,[18],-3.06%
same,inhibition,[19],0.43%
same,inhibition,[20],0.86%
c1ccc(Oc2ccc(Nc3ncc(-c4ccccc4)o3)cc2)cc1,inhibition,[1],1.59%
same,inhibition,[2],2.14%
same,inhibition,[3],5.29%
same,inhibition,[4],1.51%
same,inhibition,[5],2.84%
same,inhibition,[6],0.4%
same,inhibition,[7],0.21%
same,inhibition,[8],2%
same,inhibition,[9],5.53%
same,inhibition,[10],1.83%
same,inhibition,[11],7.42%
same,inhibition,[12],1.51%
same,inhibition,[13],3.29%
same,inhibition,[14],-0.61%
same,inhibition,[15],1.2%
same,inhibition,[16],0.54%
same,inhibition,[17],2.94%
same,inhibition,[18],-1.99%
same,inhibition,[19],6.11%
same,inhibition,[20],1.01%
COc1ccc(C2=C(N3CCc4ccccc43)C(=O)NC2=O)cc1,inhibition,[1],4.16%
same,inhibition,[2],4.7%
same,inhibition,[3],13%
same,inhibition,[4],1.97%
same,inhibition,[5],8.53%
same,inhibition,[6],3.77%
same,inhibition,[7],5.13%
same,inhibition,[8],11.5%
same,inhibition,[9],42.9%
same,inhibition,[12],4.48%
same,inhibition,[13],8.68%
same,inhibition,[14],3.35%
same,inhibition,[15],4.04%
same,inhibition,[16],3.78%
same,inhibition,[17],7.16%
same,inhibition,[18],-0.01%
same,inhibition,[19],5.89%
same,inhibition,[20],4.13%
Fc1ccc(-c2ncn(C3CCNCC3)c2-c2ccnc(Oc3ccc(F)c(F)c3)n2)cc1,inhibition,[1],-3.79%
same,inhibition,[2],-2.02%
same,inhibition,[3],-0.16%
same,inhibition,[4],-4.48%
same,inhibition,[5],-2.53%
same,inhibition,[6],1.98%
same,inhibition,[7],2.31%
same,inhibition,[8],0.07%
same,inhibition,[9],2.94%
same,inhibition,[10],-0.48%
same,inhibition,[11],2.53%
same,inhibition,[12],-6.31%
same,inhibition,[13],-2.14%
same,inhibition,[14],0.46%
same,inhibition,[15],1.77%
same,inhibition,[18],4.93%
same,inhibition,[19],6.35%
same,inhibition,[20],3.84%
